Consider 15 molecules from PubChem BioAssay (NCATS).

Inconclusive results are not listed. Activity calls are given as the source filed them. Unless noted, the call rests on the fitted dose curve.

Assay [1] can be described thus: qHTS for Inhibitors of the Functional Ribonucleoprotein Complex (vRNP) of Lassa (LASV) Arenavirus: Viability assay - alamar blue signal for LASV Primary Screen (AID 1347083; calls by dose curve; tested in HEK293 reporter line; further: nearly all actives have a fitted effect of over 80% in size). For orientation: qHTS replaces the single test concentration by a dilution series.
Assay [2] is described as follows: qHTS for Inhibitors of the Functional Ribonucleoprotein Complex (vRNP) of Lymphocytic Choriomeningitis Arenaviruses (LCMV): Viability assay - alamar blue signal for LCMV Primary Screen (AID 1347085; calls by dose curve; tested in HEK293 reporter line; further: nearly all actives have a fitted effect of over 80% in size).
Assay [3] addresses Nucleoprotein (Lymphocytic choriomeningitis virus (strain Armstrong)) (UniProt P09992). Description: qHTS for Inhibitors of the Functional Ribonucleoprotein Complex (vRNP) of Lymphocytic Choriomeningitis Arenaviruses (LCMV): LCMV Primary Screen - GLuc reporter signal (AID 1347086). Further: nearly all actives have a fitted effect of over 70% in size.
Potency means the concentration at half of the fitted maximal effect.

Nucleoprotein (Lymphocytic choriomeningitis virus (strain Armstrong)), sequence (P09992 whole entry, looked up): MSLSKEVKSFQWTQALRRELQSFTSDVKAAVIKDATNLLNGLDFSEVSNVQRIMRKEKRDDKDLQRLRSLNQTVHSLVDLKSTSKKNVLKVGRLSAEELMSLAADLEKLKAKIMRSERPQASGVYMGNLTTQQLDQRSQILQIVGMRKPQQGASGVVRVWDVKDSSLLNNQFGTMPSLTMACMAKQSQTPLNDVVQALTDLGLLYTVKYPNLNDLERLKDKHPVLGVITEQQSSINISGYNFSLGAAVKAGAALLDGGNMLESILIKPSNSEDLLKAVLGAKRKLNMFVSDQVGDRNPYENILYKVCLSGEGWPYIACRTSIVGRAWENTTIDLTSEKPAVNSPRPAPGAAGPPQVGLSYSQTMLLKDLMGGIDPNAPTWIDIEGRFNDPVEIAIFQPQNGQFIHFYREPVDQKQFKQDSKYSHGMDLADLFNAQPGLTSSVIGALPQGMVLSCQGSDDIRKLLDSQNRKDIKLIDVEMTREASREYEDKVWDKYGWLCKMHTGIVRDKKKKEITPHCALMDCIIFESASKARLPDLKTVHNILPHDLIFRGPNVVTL

As to `O=c1[nH]cnc2c1ncn2[C@H]1CC[C@@H](CO)O1`, the Potency entry in assay [1], in assay [2] and in assay [3] was “inactive” throughout.

For `CCOC(=O)Nc1ccc2c(c1)N(C(=O)CCN1CCOCC1)c1ccccc1S2`, the Potency result in assay [1], in assay [2] and in assay [3] was “inactive” throughout.

With `O=C(O)P(=O)(O)O`, the Potency result in assay [1], in assay [2] and in assay [3] was “inactive” each time.

For `CCCCc1ncc(/C=C(\Cc2cccs2)C(=O)O)n1Cc1ccc(C(=O)O)cc1`, the Potency entry in assay [1], in assay [2] and in assay [3] was “inactive” throughout.

Regarding `CCc1ccc(CCOc2ccc(CC3SC(=O)NC3=O)cc2)nc1` (stereo not given), the Potency entry in assay [1], in assay [2] and in assay [3] was “inactive” throughout.

For the molecule `CN1C(CCl)Nc2cc(Cl)c(S(N)(=O)=O)cc2S1(=O)=O` (stereo not given), the Potency result in assay [1], in assay [2] and in assay [3] was “inactive” throughout.

Take `c1cnc2cc3c(cc2n1)C1CNCC3C1`: the Potency in assay [1] is 24300 nM (active). The Potency result in assay [2] and in assay [3] was “inactive” throughout.

For `Nc1nnc(-c2cccc(Cl)c2Cl)c(N)n1`, the Potency result in assay [1], in assay [2] and in assay [3] was “inactive” throughout.

As for `CNCCCN1c2ccccc2CCc2ccccc21`, the Potency entry in assay [1], in assay [2] and in assay [3] was “inactive” in each case.

Consider `CCCN(CCC)CCc1cccc2c1CC(=O)N2`, for which the Potency entry in assay [1], in assay [2] and in assay [3] was “inactive” each time.

Regarding `O[C@@H](c1cc(C(F)(F)F)nc2c(C(F)(F)F)cccc12)[C@H]1CCCCN1`, the Potency result in assay [1], in assay [2] and in assay [3] was “inactive” each time.

As for `CCCc1cc(=O)[nH]c(=S)[nH]1`, the Potency result in assay [1], in assay [2] and in assay [3] was “inactive” each time.

`CC(C)C[C@H](NC(=O)[C@H](Cc1ccccc1)NC(=O)c1cnccn1)B(O)O`: the Potency in assay [1] is 217 nM (active); in assay [2], 685 nM (active); in assay [3], 344 nM (active).

Take `Cc1nccn1CC1CCc2c(c3ccccc3n2C)C1=O` (stereo not given): the Potency result in assay [1], in assay [2] and in assay [3] was “inactive” in each case.

Consider `CNCCCC1c2ccccc2C=Cc2ccccc21`, for which the Potency entry in assay [1], in assay [2] and in assay [3] was “inactive” in each case.
